Measurements published in publication PMC4336329 (PLoS ONE, 2015).
The campaign covered roughly 310,000 compounds. About 2,200 (0.71%) showed an effect of 50% or more. The effect is printed as a negative number. Only a selection was taken, and strong results are over-represented in it overall.

Molecular target: human ether-à-go-go-related gene (hERG) potassium channel (human, UniProt Q12809)
Experiment: primary screen, population patch clamp on CHO cells stably expressing hERG; higher = less effect of the substance

Sequence of human ether-à-go-go-related gene (hERG) potassium channel (Q12809 whole entry, looked up): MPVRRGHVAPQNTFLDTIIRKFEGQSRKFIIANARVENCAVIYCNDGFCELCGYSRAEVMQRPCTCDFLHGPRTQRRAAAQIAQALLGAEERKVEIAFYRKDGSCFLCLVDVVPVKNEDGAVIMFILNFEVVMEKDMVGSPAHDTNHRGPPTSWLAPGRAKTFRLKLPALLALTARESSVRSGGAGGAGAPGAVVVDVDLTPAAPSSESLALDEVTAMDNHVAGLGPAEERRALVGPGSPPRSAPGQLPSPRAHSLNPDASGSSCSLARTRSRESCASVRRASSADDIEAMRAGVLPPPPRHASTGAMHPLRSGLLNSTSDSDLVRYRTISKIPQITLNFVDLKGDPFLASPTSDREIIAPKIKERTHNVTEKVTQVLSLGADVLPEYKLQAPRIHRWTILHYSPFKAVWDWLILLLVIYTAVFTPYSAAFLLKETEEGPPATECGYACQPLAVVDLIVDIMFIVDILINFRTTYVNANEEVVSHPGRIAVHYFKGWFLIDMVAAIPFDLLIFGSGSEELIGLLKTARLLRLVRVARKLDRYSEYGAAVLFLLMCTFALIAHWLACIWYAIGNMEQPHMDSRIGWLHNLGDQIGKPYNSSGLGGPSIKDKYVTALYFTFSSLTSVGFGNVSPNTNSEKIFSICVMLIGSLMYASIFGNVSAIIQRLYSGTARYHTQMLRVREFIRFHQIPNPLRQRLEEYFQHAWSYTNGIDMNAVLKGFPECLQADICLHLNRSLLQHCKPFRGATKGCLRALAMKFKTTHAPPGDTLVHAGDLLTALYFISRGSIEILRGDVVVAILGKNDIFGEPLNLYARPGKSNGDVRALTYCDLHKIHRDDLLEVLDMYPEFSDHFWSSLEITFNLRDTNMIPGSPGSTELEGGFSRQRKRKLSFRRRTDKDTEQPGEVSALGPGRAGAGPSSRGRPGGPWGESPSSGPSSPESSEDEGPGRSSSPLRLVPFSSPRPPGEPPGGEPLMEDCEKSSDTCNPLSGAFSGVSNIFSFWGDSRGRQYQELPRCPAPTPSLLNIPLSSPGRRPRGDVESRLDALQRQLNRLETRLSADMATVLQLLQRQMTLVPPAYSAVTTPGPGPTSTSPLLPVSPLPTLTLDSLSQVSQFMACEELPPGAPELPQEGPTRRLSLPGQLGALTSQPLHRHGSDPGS

SMILES | hERG current change (%, negative = inhibition) at 1uM [%]
O=C1NC(Cc2ccccc2)C(=O)N1CC(=O)N1CCCc2ccccc21 (stereo not drawn) | 5.14
OCC1(CC2CCCCO2)CCN(C/C=C/c2ccccc2)CC1 (stereo not drawn) | -2.99
O=C(CCc1nnc(CCCCc2ccccc2)o1)NCCN1CCOC1=O | 9.65
COc1cccc(CNc2ccc([N+](=O)[O-])cc2C)c1 | 10.7
COc1c2c(cc3c1C(CC(O)Cc1ccccc1)N(C)CC3)OCO2 (stereo not drawn) | -14
Nc1c(C(=O)NCCN2CCOCC2)c2nc3ccccc3nc2n1-c1ccccc1 | -3.09
O=C(N=C1SC2CS(=O)(=O)CC2N1CCc1ccccc1)C1CC1 (stereo not drawn) | 9.32
Cn1cnnc1SCC(=O)OCN1C(=O)c2ccccc2C1=O | 7.64
CCCN(CCC)CC(O)COc1ccccc1C(=O)Nc1ccccc1.Cl (stereo not drawn) | -35.8
C[C@]1(C(=O)NCCc2c[nH]c3ccccc23)C=C[C@@H](Cc2ccccc2)N1C(=O)c1ccccc1 | 7.98
O=C(Cc1ccc(F)cc1)N1CCN(c2ccc([N+](=O)[O-])cc2)CC1 | -45.8
Cc1ccc(C(=O)Nc2ccc(OCc3ccccc3)cc2)cc1[N+](=O)[O-] | 2
CC(C)(C)OC(=O)N/N=C\c1ccc(OC(=O)c2ccco2)cc1 | 10.8
Cc1ccc2nc(C)cc(N/N=C/c3ccc(F)cc3)c2c1 | 0.285
CCNC(=O)C1(c2ccccc2)CCCC1 | 5.42
COc1ccccc1NS(=O)(=O)c1cccc(C(=O)NCC(c2ccco2)N2CCCCC2)c1 (stereo not drawn) | -0.284
COc1ccc(NC(=O)CN2CCN(S(=O)(=O)c3ccc(Cl)cc3)CC2)cc1 | -64.1
CCS(=O)(=O)Nc1ccc(C2=NN(C(=O)c3ccco3)C(c3cccc(F)c3)C2)cc1 (stereo not drawn) | 0.693
Cc1nc2ccccc2c(=O)n1Cc1ccc([N+](=O)[O-])cc1 | -64.8
O=C(NCc1ccco1)C1CCN(c2nc3ccccc3n2Cc2ccccc2F)CC1 | -62.8
COc1cccc2c1OCC(CN1CCN(Cc3ccccc3F)C(CCO)C1)=C2 (stereo not drawn) | 12

SMILES | hERG current change (%, negative = inhibition) at 1uM [%]
N=c1c(C(=O)NC2CCCC2)cc2c(=O)n3ccccc3nc2n1C1CCCCC1 | -86.9
CCN=C1SC(CC(=O)Nc2ccc(C(F)(F)F)cc2)C(=O)N1CC (stereo not drawn) | 1.51
COc1ccc(C(=O)C2CCCN(C(=O)CCc3ccccn3)C2)c(C)c1 (stereo not drawn) | 9.98
COc1ccc(S(=O)(=O)N2CCOCC2)cc1NC(=O)c1cccc(Cl)c1 | 6.86
O=C(Nc1ccccc1F)N(CCCN1CCOCC1)Cc1cc2cc3c(cc2[nH]c1=O)OCCO3 | 9.36
COc1cc(N(Cc2ccccc2)Cc2ccccc2)c2ncn(C(C)C)c2c1 | 8.78
CSCCC(=O)N(C)CC1CCCN(CCc2cccc(C(F)(F)F)c2)C1 (stereo not drawn) | -55.1
COc1ccc(/C=C/CN2CCN(Cc3ccc(F)cc3)C(CCO)C2)cc1 (stereo not drawn) | -3.48
Cc1nc2ccccn2c1CN(C)C(=O)C1CCC(=O)N(CCc2cccc(F)c2)C1 (stereo not drawn) | -10.4
O=C(NC1CC2CCCC(C1)N2Cc1ccccc1)c1cccc(F)c1 (stereo not drawn) | -29.8
O=C(N1CCC(n2nc(-c3ccccc3)oc2=O)CC1)C1(c2ccc(Cl)cc2)CC1 | 7.63
CCCn1c(SCC(=O)Nc2cccc(C(=O)OC)c2)nnc1-c1cccnc1 | -22.5
O=[N+]([O-])c1ccc(N2CCN(c3ccccc3Cl)CC2)cn1 | -10
Cc1ccc(CNC(=O)c2cnccn2)cc1 | 11.4
CC(C)(C)OC(=O)N1CCC(C(N)=O)CC1 | 5.04
CC1(C(=O)NCCc2c[nH]c3ccccc23)C=CC2(CCCCC2)N1C(=O)c1ccccc1 (stereo not drawn) | 2.59
Cc1ccc(NC(=O)CSCC(=O)NCc2cccc(C(F)(F)F)c2)cc1 | 6.6
OC(COCc1cccs1)CN1CCN(c2ccccc2Cl)CC1 (stereo not drawn) | -50.8
CCC(Oc1ccc2c(c1)C(=O)CC(C)(C)O2)C(=O)NCCN1CCCCCC1.O=C(O)C(=O)O (stereo not drawn) | -9.15
COc1ccc(/C=C(/NC(=O)c2ccccc2)C(=O)N2CCCCC2)cc1 | 6.93
Cc1nc2sccn2c(=O)c1CCN1CCC(=C(c2ccccc2)c2ccc(F)cc2)CC1 | -78.8
